# Experimental data reported in article PMC11062922 (Nature Chemical Biology, 2023).
# Read-outs that look alike come from different tables or passages of the source.
# Legend:
# Set-up in all cases: species or system human, MV4-11 + K-562 + COLO205 + SK-N-BE2 + OVCAR-8
# CLK1 = settings: read-out: apparent Kd; compound concentrations: 100 nM and 1000 nM (sheet 'Samples'), CATDS: 7.5926373911313003E-2; n = 1
# CLK4 = settings: read-out: apparent Kd; compound concentrations: 100 nM and 1000 nM (sheet 'Samples'), CATDS: 5.3158030493379999E-2; n = 1
# CSNK1D = settings: read-out: apparent Kd, n = 1
# CSNK1E = settings: read-out: apparent Kd, n = 1
# CSNK1G1 = settings: read-out: apparent Kd; compound concentrations: 100 nM and 1000 nM (sheet 'Samples'), CATDS: 3.9062620233065198E-2; n = 1
# CSNK2A1;CSNK2A3 = settings: read-out: apparent Kd; compound concentrations: 100 nM and 1000 nM (sheet 'Samples'), CATDS: 3.8692946827206802E-2; n = 1
# DYRK1A = settings: read-out: apparent Kd; compound concentrations: 100 nM and 1000 nM (sheet 'Samples'), CATDS: 3.9869758928983597E-2; n = 1
# EIF2AK1 = settings: read-out: apparent Kd; compound concentrations: 100 nM and 1000 nM (sheet 'Samples'), CATDS: 5.2303665150266299E-2; n = 1
# GAK = settings: read-out: apparent Kd; compound concentrations: 100 nM and 1000 nM (sheet 'Samples'), CATDS: 7.9054270069147406E-2; n = 1
# MAPK10 = settings: read-out: apparent Kd; compound concentrations: 100 nM and 1000 nM (sheet 'Samples'), CATDS: 6.4300767582532795E-2; n = 1
# MAPK8 = settings: read-out: apparent Kd; compound concentrations: 100 nM and 1000 nM (sheet 'Samples'), CATDS: 0.19867179384424899; n = 1
# MAPK9 = settings: read-out: apparent Kd; compound concentrations: 100 nM and 1000 nM (sheet 'Samples'), CATDS: 7.8815653035512301E-2; n = 1
# NUAK1 = settings: read-out: apparent Kd; compound concentrations: 100 nM and 1000 nM (sheet 'Samples'), CATDS: 4.4301419887818799E-2; n = 1
# PIP4K2C = settings: read-out: apparent Kd; compound concentrations: 100 nM and 1000 nM (sheet 'Samples'), CATDS: 4.1544409686620098E-2; n = 1
# PTK2B = settings: read-out: apparent Kd; compound concentrations: 100 nM and 1000 nM (sheet 'Samples'), CATDS: 4.7862573300624302E-2; n = 1
# PTK2 = settings: read-out: apparent Kd; compound concentrations: 100 nM and 1000 nM (sheet 'Samples'), CATDS: 4.8653444665563698E-2; n = 1
# RPS6KA1 = settings: read-out: apparent Kd; compound concentrations: 100 nM and 1000 nM (sheet 'Samples'), CATDS: 4.3998663303794899E-2; n = 1
# TNK1 = settings: read-out: apparent Kd; compound concentrations: 100 nM and 1000 nM (sheet 'Samples'), CATDS: 9.9368831187406595E-2; n = 1
# TTK = settings: read-out: apparent Kd; compound concentrations: 100 nM and 1000 nM (sheet 'Samples'), CATDS: 7.5031677714786096E-2; n = 1
# CIT = settings: read-out: apparent Kd, n = 1
# MAPK14 = settings: read-out: apparent Kd; compound concentrations: 100 nM and 1000 nM (sheet 'Samples'), CATDS: 0.21797862519498301; n = 1
# MAPKAPK2 = settings: read-out: apparent Kd, n = 1
# CDK6 = settings: read-out: apparent Kd; compound concentrations:100 nM and 1000 nM (sheet 'Samples'); n = 1
# CSNK1A1 = settings: read-out: apparent Kd; compound concentrations:100 nM and 1000 nM (sheet 'Samples'); n = 1
# DDR1 = settings: read-out: apparent Kd; compound concentrations:100 nM and 1000 nM (sheet 'Samples'); n = 1
# MAPK11 = settings: read-out: apparent Kd; compound concentrations:100 nM and 1000 nM (sheet 'Samples'); n = 1
# NLK = settings: read-out: apparent Kd; compound concentrations:100 nM and 1000 nM (sheet 'Samples'); n = 1
# PRKCA = settings: read-out: apparent Kd; compound concentrations:100 nM and 1000 nM (sheet 'Samples'); n = 1
# PRKD2 = settings: read-out: apparent Kd; compound concentrations:100 nM and 1000 nM (sheet 'Samples'); n = 1
# PRKD3 = settings: read-out: apparent Kd; compound concentrations:100 nM and 1000 nM (sheet 'Samples'); n = 1
# RIPK2 = settings: read-out: apparent Kd; compound concentrations:100 nM and 1000 nM (sheet 'Samples'); n = 1
# SIK3 = settings: read-out: apparent Kd; compound concentrations:100 nM and 1000 nM (sheet 'Samples'); n = 1
# TNIK = settings: read-out: apparent Kd; compound concentrations:100 nM and 1000 nM (sheet 'Samples'); n = 1
# CDKL5 = settings: read-out: apparent Kd, compound concentrations: 100 nM and 1000 nM (sheet 'Samples'), n = 1
# ERBB3 = settings: read-out: apparent Kd; compound concentrations: 100 nM and 1000 nM (sheet 'Samples'), CATDS: 0.345701208148325; n = 1
# MYLK3 = settings: read-out: apparent Kd; compound concentrations: 100 nM and 1000 nM (sheet 'Samples'), CATDS: 0.366305815038865; n = 1
# TESK1 = settings: read-out: apparent Kd; compound concentrations: 100 nM and 1000 nM (sheet 'Samples'), CATDS: 0.50795455679108803; n = 1
# [1] = compound concentrations:100 nM and 1000 nM (sheet 'Samples')
structure (smiles),measurement,setting,value
CCCN1CCC=C(c2ccc(Nc3nc(Nc4ccccc4C(N)=O)c4cc[nH]c4n3)c(C)c2)C1 [GSK994854A],potency estimated from few doses,CLK1,392 nM
same,potency estimated from few doses,CLK4,801 nM
same,potency estimated from few doses,"CSNK1D; compound concentrations: 100 nM and 1000 nM (sheet 'Samples'), CATDS: 3.8251361436103803E-2",2010 nM
same,potency estimated from few doses,"CSNK1E; compound concentrations: 100 nM and 1000 nM (sheet 'Samples'), CATDS: 3.6903644151272202E-2",2300 nM
same,potency estimated from few doses,CSNK1G1,1870 nM
same,potency estimated from few doses,CSNK2A1;CSNK2A3,1930 nM
same,potency estimated from few doses,DYRK1A,1740 nM
same,potency estimated from few doses,EIF2AK1,831 nM
same,potency estimated from few doses,GAK,365 nM
same,potency estimated from few doses,MAPK10,535 nM
same,potency estimated from few doses,MAPK8,94 nM
same,potency estimated from few doses,MAPK9,367 nM
same,potency estimated from few doses,NUAK1,1270 nM
same,potency estimated from few doses,PIP4K2C,1530 nM
same,potency estimated from few doses,PTK2B,1030 nM
same,potency estimated from few doses,PTK2,989 nM
same,potency estimated from few doses,RPS6KA1,1290 nM
same,potency estimated from few doses,TNK1,250 nM
same,potency estimated from few doses,TTK,400 nM
Fc1ccc(-c2nn3cccc(F)c3c2-c2ccncc2)cc1 [GW475620X],potency estimated from few doses,"CIT; compound concentrations: 100 nM and 1000 nM (sheet 'Samples'), CATDS: 0.166280456271373",1690 nM
same,potency estimated from few doses,"CSNK1D; compound concentrations: 100 nM and 1000 nM (sheet 'Samples'), CATDS: 0.24593653580007899",751 nM
same,potency estimated from few doses,"CSNK1E; compound concentrations: 100 nM and 1000 nM (sheet 'Samples'), CATDS: 0.167544749669055",1660 nM
same,potency estimated from few doses,MAPK14,934 nM
same,potency estimated from few doses,"MAPKAPK2; compound concentrations: 100 nM and 1000 nM (sheet 'Samples'), CATDS: 0.22915733614063999",851 nM
COc1cc(C)c(N(C)C(=O)CN(C)C)cc1Nc1nc(Nc2cccc(F)c2C(N)=O)c2cc[nH]c2n1 [GSK2219385_KCGS],potency estimated from few doses,CDK6,1850 nM
Cl.Nc1nccc(-c2c(-c3ccc(F)cc3)ncn2C2CCNCC2)n1 [SB-220025-A],potency estimated from few doses,CIT; [1],815 nM
same,potency estimated from few doses,CSNK1A1,19.8 nM
same,potency estimated from few doses,CSNK1D; [1],1.63 nM
same,potency estimated from few doses,CSNK1E; [1],2.51 nM
same,potency estimated from few doses,DDR1,1350 nM
same,potency estimated from few doses,MAPK11,689 nM
same,potency estimated from few doses,MAPKAPK2; [1],3.23 nM
same,potency estimated from few doses,NLK,324 nM
same,potency estimated from few doses,PRKCA,2370 nM
same,potency estimated from few doses,PRKD2,956 nM
same,potency estimated from few doses,PRKD3,1420 nM
same,potency estimated from few doses,RIPK2,68.3 nM
same,potency estimated from few doses,SIK3,1140 nM
same,potency estimated from few doses,TNIK,1610 nM
COc1cccc(-n2ncc3c(N/N=C/c4ccc(F)cc4)ncnc32)c1 [GW817396X],potency estimated from few doses,CDKL5; CATDS: 0.29608844643475601,2110 nM
same,potency estimated from few doses,ERBB3,1520 nM
same,potency estimated from few doses,MYLK3,1360 nM
CCn1c(-c2c(N)noc2C)nc2cnccc21 [SB-737856],potency estimated from few doses,CDKL5; CATDS: 0.49229073825052599,1930 nM
same,potency estimated from few doses,TESK1,1820 nM
